Screening results: PubChem, National Center for Advancing Translational Sciences (NCATS)
This is a sample that favours compounds with a hit; in the whole collection about 8% have one here.
HCV inhibitor: HCV inhibition | Huh7.5.1 HCVcc-Cre infection, luciferase reporter, 44 h | Potency, µM (series often up to 41.8 µM), without a hit: at the top dose activity change, negative = inhibition, actives largely listed as inhibitors | 340,000 tested, 3.4% active; active = well fitted inhibition curve with a large enough effect; inconclusive = small, poorly fitted or top-dose-only effect, or another doubt; inactive = no such curve, though single readings can be large or run the other way; also: potency is read from the fitted curve at half-maximal effect; % is scaled to controls: 0 for no effect and ±100 for the full control effect
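After 44 h co-culture of compound, cells and HCVcc-Cre (~0.5 moi), substrate is added for 15 min at room temperature and luciferase measured over 15 sec. Cells were seeded at 1,000/well and pre-cultured 4 h.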
SARS PLP yeast: SARS-CoV PLP inhibition in yeast; S. cerevisiae expressing SARS-CoV PLpro, growth rescue; Potency, µM (doses to about 32.9 µM), for inactives: at the highest dose activity, positive = growth rescue, hits mostly activators; 330,000 tested, 0.19% active; calls by dose curve; also: potency is read from the fitted curve at half-maximal effect; 0% is about no effect; nearly all actives have a fitted effect of over 55% in size
HCMV inh: blocks human cytomegalovirus replication | HFF cells, HCMV-luciferase reporter, 72 h; active compounds read low | activity change, negative = inhibition, % at 57.5 µM | 410,000 tested, 4.5% active | AID 1259415; in the data active = activity change below about -60%; inconclusive = no clear call, values can overlap the other calls; inactive = above about -39%; also: % is scaled to controls: 0 for no effect and ±100 for the full control effect
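Two compound doses tested in HFFs infected with HCMV-luciferase, MOI 1 PFU/cell, 72 h at 37C. Lysate luminescence read with OneGlo; data normalized against buffer-only and 10uM Salinomycin inhibitor controls.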
FMDV antiviral: antivirals against foot and mouth disease virus | FMDV antiviral cell-based qHTS | 410,000 tested, 1.2% active | Potency, µM (top dose mostly 57.9 µM), for inactives: at the top dose activity change, negative = inhibition, actives largely listed as inhibitors | AID 1159524; calls by dose curve; tested in HEK293T cells; also: read-out not given here; potency is read from the fitted curve at half-maximal effect; % is scaled to controls: 0 for no effect and ±100 for the full control effect; nearly all actives have a fitted effect of over 45% in size
LASV entry inh: blocks Lassa virus binding to or entry into cells; Lassa virus pseudotype entry inhibition, cell reporter; Potency, µM (highest dose often 37.9 µM), for inactives: at the top dose activity change, negative = inhibition, usual class: inhibitors; 300,000 tested, 1.2% active; AID 540256; calls by dose curve; tested in HEK293 cells; also: potency is read from the fitted curve at half-maximal effect; % is scaled to controls: 0 for no effect and ±100 for the full control effect; nearly all actives have a fitted effect of over 50% in size
MARV entry inh: Marburg virus entry inhibition. Potency, µM (doses to about 37.8 µM), without a hit: at the top dose activity change, negative = inhibition, hits mostly inhibitors. Marburg virus pseudotyped entry inhibition, cell reporter. 300,000 tested, 1.8% active; calls by dose curve; tested in HEK293 cells; also: potency is read from the fitted curve at half-maximal effect; % is scaled to controls: 0 for no effect and ±100 for the full control effect
* marks the source's active call; other numbers are inactive results; ? = inconclusive; nt = no result given; ! = repeats disagree; [ ] = dose if it differs, or a comment.

SMILES	HCV inhibitor	SARS PLP yeast	HCMV inh	FMDV antiviral	LASV entry inh	MARV entry inh
Nc1cc(C(=O)O)ccc1Sc1ccccc1C(=O)O	23.0%	-1.8%	-4.8	2.4%	6.7%	-1.9%
O=C(c1ccc2c(c1)N(Cc1ccc(F)cc1)CCS2)N1CCN(c2ccccc2)CC1	nt	nt	-33.6	-15.9%	?	?
COc1ccc(OCC(=O)N2CCN(Cc3cc(=O)n4nc(-c5ccccc5C)sc4n3)CC2)cc1	nt	nt	-20.4	?	-13.3%[46.1 µM]	nt
COc1cc(/C=N/NC2=NC(C)(C)Cc3ccccc32)cc(OC)c1OC	-12.7%	-1.7%	-35.4	-12.6%	-22.0%	5.4%[46.1 µM]
O=C(c1ccc(S(=O)(=O)NCc2ccco2)cc1)N1CCN(Cc2ccccc2)CC1	?	-5.2%	-34.4	-15.9%	?	10.9%[46.1 µM]
COc1ccc(CCC(=O)Nc2ccc(C)c(S(=O)(=O)N(C)C)c2)cc1OC	?	7.1%	-77.5*	10µM*	-0.9%	11.2µM*
Clc1ccc2nc(N3CCCCC3)[nH]c2c1	?	-7.8%	224.0	0.3%	-25.9%	-22.5%
COc1cc(C=NNc2ncnc3c2cnn3Cc2ccccc2)ccc1O	nt	nt	nt	nt	7.91µM*	nt
COC(=O)c1cc(Br)c(=O)n(CCN2CCCC2)c1	0.6%	3.8%	-89.9*	5.8%	0.5%	23.4%[46.1 µM]
COC(=O)[C@]12C[C@H](CC(=O)NCc3cccs3)C(=O)N(CCC3=CCCCC3)C1=C[C@H](C(C)(C)C)O[C@@H]2C	nt	nt	-2.1	nt	nt	nt
Cc1ccc(S(=O)(=O)c2nc(S(C)(=O)=O)sc2N2CCCCC2C)cc1 (centres undefined)	5.3%	-0.1%	-75.2*	-9.7%	nt	nt
Oc1ccc(C=NNc2nc3ccccc3s2)c(O)c1	?	nt	-63.0*	13.3%	?	?
Cc1oc(-c2ccccc2Cl)nc1CSc1nc2c(c(=O)[nH]1)CCC2	1.3%[8.37 µM]	17.1%	-15.5	22.4µM*	-1.6%	25.9%
O=C(Nc1ccccc1C(F)(F)F)c1ccc(F)c(S(=O)(=O)N2CCOCC2)c1	11.6%	?	-8.5	nt	-2.0%	?
CC(=O)NCc1ccc(C(=O)CCl)s1	?	15.2%	-15.8	28.2µM*	?	4.47µM*
CCOC(=O)C1CCN(C2=NC(=O)/C(=C/c3ccc(Cl)cc3)S2)CC1	11.2%	-3.4%	-9.9	1.4%	-10.7%[46.1 µM]	-8.4%[46.1 µM]
Cc1ccc(NC(=O)/C=C\C(=O)N(c2ccc(C(C)C)cc2)C(C(=O)NCc2ccco2)c2ccc(Cl)cc2)cc1 (centres undefined)	nt	nt	-76.2*	-19.5%	?	nt
CCOc1ccc(C(=O)N[C@H](C(=O)Nc2ccc(OC)c(S(=O)(=O)N3CCOCC3)c2)C(C)C)cc1	-19.2%	0.9%	-26.0	-0.9%	nt	nt
Fc1c(F)c(F)c(N/N=C/c2c[nH]c3ccccc23)c(F)c1F	?	-104.1%	-65.4*	6.7%	-18.5%	?
COc1ccc(S(=O)(=O)N2CCCCCC2)cc1NC(=O)Cc1cc(OC)c(OC)c(OC)c1	-9.8%	15.9%	2.2	-13.6%	-2.1%	?
COc1ccc(Oc2ncc3nc(-c4cccs4)c(=O)n(Cc4cccs4)c3n2)cc1	nt	nt	nt	-8.8%	nt	nt
C=CCn1c(SC(C)C(N)=O)nc2sc(CC)cc2c1=O (centres undefined)	-5.0%	-0.6%	26.3	-15.2%	7.6%	0.1%[46.1 µM]
Cc1[nH]cnc1C(=O)N/N=C/c1ccc([N+](=O)[O-])s1	?	-2.2%	-90.4*	-0.9%	-10.0%[46.1 µM]	?
COc1ccc(-c2cc(C(=O)NNC(=O)c3csc(N4CCOCC4)n3)c3ccccc3n2)cc1	?	-1.1%	-28.5	-16.7%	0.0%[46.1 µM]	?
Cc1ccc(Cl)cc1Nc1nc2ccccc2n2c(C)nnc12	nt	nt	3.5	-14.9%	4.1%[46.1 µM]	nt
SMILES	HCV inhibitor	SARS PLP yeast	HCMV inh	FMDV antiviral	LASV entry inh	MARV entry inh
Cc1cc2nnc(SCC(=O)Nc3cc(S(=O)(=O)N4CCOCC4)ccc3Cl)n2c2ccccc12	?	13.8%	?	?	14.1%	7.94µM*
Cc1ccc(NC(=O)Cn2ncc(Cl)c(Cl)c2=O)cc1S(=O)(=O)N1CCCCC1	10µM*	2.4%	0.0	28.2µM*	nt	nt
COc1cccc(CNC(=O)C2CCC(CNc3nc(=S)[nH]c4ccccc34)CC2)c1 (centres undefined)	2µM*	-1.8%	14.4	-10.6%	nt	-6.8%[46.1 µM]
Cc1ncc2c(c1CNC(=O)c1ccc3c(c1)OCO3)CCN(C(=O)c1noc3c1CCCC3)C2	nt	nt	nt	-11.2%	nt	nt
O=C(NCCc1ccc(F)cc1)c1coc(=O)c(Br)c1	7.4%	-0.8%	-77.7*	35.5µM*	nt	nt
COCCCNc1ncnc2ccc(C)cc12	?	0.1%	-62.6*	-29.4%	-23.4%	-27.5%
S=c1nc(C2COc3ccccc3O2)[nH][nH]1 (centres undefined)	9.1%	-0.4%	11.9	29.5%	13.7%[46.1 µM]	1.9%[46.1 µM]
O=C(Nc1ccccc1F)c1cc(S(=O)(=O)N2CCOCC2)ccc1N1CCOCC1	15.7%	-3.7%	-35.0	-0.2%	-20.6%	-3.6%[46.1 µM]
COCC(=O)Nc1ccc2c(c1)[C@H]1C[C@@H](CC(=O)NCC3CC3)O[C@H](CO)[C@H]1O2	nt	nt	5.1	nt	nt	nt
Cc1ccc(NC(=O)C2(C)Cc3ccccc3C(=O)O2)cc1 (centres undefined)	-23.8%	0.4%	-60.1*	18.8%	nt	nt
COc1ccc(/C=C/C(=O)OCC(=O)N2c3ccccc3CC2C)c(OC)c1 (centres undefined)	nt	nt	1.3	-1.4%	nt	nt
CC(C)c1ccc(NC(=O)Nc2nc(C(N)COCc3ccccc3)cs2)cc1 (centres undefined)	nt	nt	-95.0*	0.0%	nt	nt
COc1ccc(-c2cc3nc(-c4ccccc4)cc(N4CCCC(O)C4)n3n2)cc1 (centres undefined)	6.31µM*	0.4%	-30.3	-10.2%	nt	nt
O=C(CCc1c[nH]c2ccccc12)OCc1cccc([N+](=O)[O-])c1	7.2%	-12.3%	-7.8	-9.1%	4.2%	9.5%[46.1 µM]
COc1ccc(S(=O)(=O)N2CCCCC2)cc1NC(=O)CN(Cc1ccco1)Cc1ccco1	10µM*	-4.4%	-69.7*	?	nt	nt
CC(C)c1ccc(C(=O)Nc2ccc(CN3CCOCC3)cc2)cc1	?	-1.3%	-82.9*	-5.6%	-14.2%[46.1 µM]	?
CC(C)c1ccc2c(c1)C1(NN=C(c3ccccc3)S1)C(=O)N2 (centres undefined)	?	-79.7%	16.1	-20.2%	?	?
CCOC(=O)c1ccc(N=c2sc(C(=O)OC)cc(=O)n2C2CC2)cc1	-5.3%	5.9%	15.0	?	-1.4%	-1.0%
COC(=O)c1ccc(S(=O)(=O)N2CCCN(Cc3ccccc3)CC2)n1C	-9.0%	-0.2%	-4.3	-17.4%	?	1.3%
CCc1nn(CC(=O)N(C)Cc2ccccc2)c(=O)c2cc3sccc3n12	nt	nt	2.7	-19.3%	nt	-28.4%[46.1 µM]
CN1CCN(C(c2ccc(C(F)(F)F)cc2)c2cc(Cl)c3cccnc3c2O)CC1 (centres undefined)	nt	-15.3%	?	nt	nt	nt
CCN(CC)S(=O)(=O)c1cc(NC(=O)NCCCl)ccc1C	3.2%	-1.2%	-11.7	4.8%	?	9.5%[46.1 µM]
O=C(Nc1ccc2c(c1)OCCO2)C(c1ccnc2ccccc12)N1CCN(C/C=C/c2ccccc2)CC1 (centres undefined)	nt	nt	-18.6	?	nt	nt
COc1cccc(CNCc2ccc(OC)c3ccccc23)c1OC	?	1.2%	18.8	-15.4%	?	?
CCOc1ccccc1C=NNC(=O)C(=O)NN=Cc1ccccc1OCC	-17.6%	nt	9.3	0.0%	-5.1%	25.0%
c1ccc(N2CCN(c3nc4cc5c(cc4s3)OCCO5)CC2)cc1	?	-6.7%	-16.6	7.3%	-0.5%	23.4%
COc1ccc(C(=O)NCCS(=O)(=O)N2CCCCCC2)cc1	-0.5%[8.37 µM]	-0.7%	-9.1	-13.9%	4.0%[46.1 µM]	23.5%
COc1ccc(Sc2nc(-c3ccccn3)ncc2OC)cc1	?	-7.4%	?	-21.1%	20.6µM*	16.4µM*
O=C(CNC(=O)c1ccc(S(=O)(=O)N2CCCC2)cc1)N/N=C/c1ccc(Cl)cc1	-7.5%	-7.1%	11.6	-0.9%	-5.0%	-14.3%
